Source: PubChem BioAssay (NCATS)
Results filed as inconclusive are left out. Calls of active or inactive are those of the source. Calls come from the whole dose curve; as a rule, active = well fitted inhibition curve with a large enough effect; inconclusive = small, poorly fitted or top-dose-only effect; inactive = flat fitted curve, though single readings scatter.

Test system: W2
Assay: qHTS profiling for inhibitors of Plasmodium falciparum proliferation (AID 504749); note: nearly all actives have a fitted effect of over 60% in size
Conditions: P. falciparum in erythrocytes, SYBR Green DNA, 72 h; series mostly up to 28.7 µM
Description: NIH National Institute of Allergy and Infectious Diseases [NIAID] NIH Chemical Genomics Center [NCGC] MLPCN Grant: None Assay Provider: Xinzhuan Su, NIAID NCGC Assay Overview: Plasmodium falciparum is a virulent malarial parasite that kills 1-2 million people worldwide each year. Transmitted by mosquitoes, the sporozoite form of the parasite enters the blood stream to infect hepatocytes, where they become merozoites that infect red blood cells (erythrocytes). Within erythrocytes, merozoites begin a […] cycle of growth and division, after which the parasite is released to infect new red blood cells. Gametocytes, which form within erythrocytes as well, circulate in the bloodstream and are ingested by the mosquito, thereby completing the life cycle. To profile malarial isolates for differential chemical responses and to identify inhibitors of malarial growth, an assay that measures P. falciparum growth and replication within erythrocytes was employed. This assay uses a DNA binding fluorescent dye (SYBR Green) to detect parasite DNA following cell lysis. Because mature erythrocytes lack DNA, only Plasmodium-derived DNA is detected.
NCGC Assay Protocol Summary: The SYBR Green viability assay was adapted from a method described previously (Plouffe et al., 2008). For screening 3 ul culture medium was dispensed into 1536 well black clear bottom plates (Aurora Biotechnologies) using a Multidrop Combi (Thermo Fisher Scientific Inc.), 23 nL compounds in DMSO were added by a pin tool (Kalypsys), and 5 ul of erythrocytes infected with P. falciparum (0.3% parasitemia, 2.5% hematocrit final concentration) were added. The plates were incubated at 37 C in a humidified incubator in 5% CO2 for 72 h, and 2 ul lysis buffer (20 mM Tris HCl, 10 mM EDTA, 0.16% saponin, 1.6% triton X, 10X SYBR Green I supplied as 10,000X […] by Invitrogen) was added to each well. The plates were mixed for 25 sec with gentle shaking and incubated overnight at room temperature in the dark. The following morning, fluorescence intensity at 485(14) nm excitation and 535(25) nm emission wavelengths was measured on an EnVision (Perkin Elmer) plate reader. Plate reads were normalized relative to the control inhibitor (0.29 uM artemisinin) and vehicle (DMSO) wells present on each plate and then corrected by an algorithm using vehicle-only control plates at the beginning and end of the compound plate stack.
Potency is the fitted concentration of half-maximal effect.

Q: `CC(NCCC(c1ccccc1)c1ccccc1)c1ccccc1` (configuration not stated) was tested. Which Potency did it give?
A: 4.26 µM (active)

Q: For `Nc1ccc2cc3ccc(N)cc3nc2c1`, which Potency is on record?
A: 7.57 µM (active)

Q: With `CN1CCCN(C(c2ccccc2)c2ccc(Cl)cc2)CC1` (configuration not stated) as the compound, how does the Potency read?
A: 1.2 µM (active)

Q: With `O=C(Nc1ccc(Cl)cc1)Nc1ccc(Cl)c(Cl)c1` as the compound, how does the Potency read?
A: 3.01 µM (active)

Q: How did the Potency turn out when `CCCCCCCCCCCCCC[N+](C)(C)C` was run?
A: 4.26 µM (active)

Q: How did the Potency turn out when `CCCCCCCCCCCCCCCC[N+](C)(C)Cc1ccccc1` was run?
A: 4.26 µM (active)

Q: Which Potency does the source give for `O=[N+]([O-])c1ccc(O)c2ncccc12` here?
A: 10.7 µM (active)

Q: For `CN1CCC(Nc2ncc3ncnc(Nc4ccc(F)c(Cl)c4)c3n2)CC1`, which Potency is on record?
A: 5.36 µM (active)

Q: `Nc1c2ccccc2nc2ccccc12` was tested. Which Potency did it give?
A: 8.49 µM (active)

Q: With `CCCCCCCCCCCCCCCC[n+]1ccccc1` as the compound, how does the Potency read?
A: 1.51 µM (active)

Q: Which Potency does the source give for `Nc1ncnc2nc[nH]c12` here?
A: inactive

Q: For `O=S(=O)(O)c1ccc2nc(-c3ccccc3)[nH]c2c1`, which Potency is on record?
A: inactive
